Experimental findings from PubChem BioAssay AID1347145 (National Center for Advancing Translational Sciences (NCATS), 2019) are described below.

The structures appear in SMILES notation. Records with an inconclusive call do not appear. A number with no mark means an inactive call. Calls come from the whole dose curve; as a rule, active = well fitted inhibition curve with a large enough effect; inconclusive = small, poorly fitted or top-dose-only effect; inactive = no such curve, though single readings can be large or run the other way.

Sequence of N-terminal Xaa-Pro-Lys N-methyltransferase 1 (Homo sapiens) (Q9BV86 whole entry, looked up): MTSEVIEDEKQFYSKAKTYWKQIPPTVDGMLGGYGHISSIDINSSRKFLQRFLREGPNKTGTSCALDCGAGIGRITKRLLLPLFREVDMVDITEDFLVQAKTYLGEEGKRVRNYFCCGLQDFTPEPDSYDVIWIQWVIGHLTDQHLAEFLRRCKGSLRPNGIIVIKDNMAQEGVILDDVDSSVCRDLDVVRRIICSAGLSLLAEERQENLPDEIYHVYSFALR

The experiment concerns the target N-terminal Xaa-Pro-Lys N-methyltransferase 1 (Homo sapiens) (UniProt Q9BV86). The experiment is described as follows: qHTS Assay for Inhibitors of N-terminal methyltransferase 1 (NTMT1): MTaseGlo Assay Confirmatory Screen, Round 1. The following applies: Recombinant NTMT1, MTase-Glo SAH luminescence; series mostly up to 57.1 µM; activity change, negative = inhibition: at the top concentration. The source says: Assay Submitter (PI): Rong Huang Ph.D, Purdue University, West Lafayette, IN 47907 The N-terminal methytransferase 1 is the first methyltransferase that methylates protein alpha-N-amines and plays an important role in regulating cell mitosis, chromatin interactions and DNA repair. It is observed to be over-expressed in various cancer patient tissues like malignant melanoma and colorectal cancer tissues. Knockdown of NTMT1 in cancer cells causes cell mitotic defects and enhances sensitivity to DNA damaging chemotherapeutics. […] These critical cellular processes in which NTMT1 is implicated, coupled with emerging links to cellular dysfunction, strengthen the inference that NTMT1 is a compelling novel anticancer target. Progress have been made in understanding the molecular properties of NTMT1 and the biological consequences of protein alpha-N-terminal methylation, but there are no specific small molecule probes available for NTMT1 to fully characterize its MTase activity. To address this unmet need, a panel of assay is created and established to enable quantitative high-throughput screening (qHTS) for novel, potent, and selective small molecule NTMT1 inhibitors. Two orthogonal qHTS that use different reagents (ThioGlo vs. MTaseGlo) are developed for primary robotic screening against the NCATS chemical library of more than 400,000 small molecules. Identified inhibitors are reacquired, validated, and further characterized. MTaseGlo Assay is a luminescence screen that measure the activity of methyltransferases based on the reaction product S-adenosyl homocysteine (SAH). The substrate SAM is converted to SAH upon enzyme activation. MTase-Glo reagent and detection solution convert SAH to ATP and measure the light from the luciferase reaction. […] Early Translation Branch (ETB) National Center for Advancing Translational Sciences (NCATS) National Institute of Health (NIH)
Materials: NTMT1 enzyme, substrate SPKRIA, control peptide RCC1-6 is provided by the Huang laboratory. MTaseGlo Assay: In brief, 3 µL of enzyme mixture (final concentrations of 125 nM and 100 µM for NTMT1 and SAM, respectively) into all wells of a 1,536-well solid-bottom white plate (Greiner Bio One, Monroe, NC). 23 nL of DMSO or Ac-RCC1-10 (final concentration range 234 nM to 143 microM) was transferred via Wako Pin-tool (Wako Automation, Richmond, VA) and incubated (RT) for ~15 minutes. Next, 1 µL of substrate (final concentration 1 µM) or buffer was dispensed, and the reaction proceeded for 30 minutes (RT, protected from light) followed by a 1 microL addition of [5X] MTase-Glo Reagent(R). Samples were incubated (RT, protected from light) for 30 minutes to allow for SAH to be converted to ADP, followed by a 5 microL addition of [1X] MTase-Glo Detection Solution(R) to allow for ADP to be converted to ATP, which was then detected with a luciferase reaction. Samples were centrifuged for 15 seconds at 1,000 RPM's, followed by a RT incubation for 30 minutes. Plates were then read using Luminescence optics on a ViewLux detector. Data were normalized to no-enzyme (0% activity) and no-inhibitor (DMSO; 100%) controls, and the resulting percent inhibition data were fitted to a 4-parameter Hill equation using Graphpad Prism.
As for `Nc1ncnc2c1ncn2[C@@H]1O[C@@H]2CO[P@](=O)(S)O[C@H]2[C@H]1O`, the “activity change, negative = inhibition” value is -6.04%.

Take `CCNC(=O)[C@H]1O[C@@H](n2cnc3c(N)ncnc32)[C@H](O)C1O` (stereo partly drawn): the “activity change, negative = inhibition” value is -1.75%. Under `Nc1ncnc2c1ncn2[C@@H]1O[C@H](COP(=O)(O)OP(=O)(O)OP(=O)(O)O)[C@H]2OC3(O[C@H]21)C([N+](=O)[O-])=CC(=[N+]([O-])[O-])C=C3[N+](=O)[O-]` (stereo partly drawn) stands 481%; under `Nc1ncnc2c1ncn2[C@@H]1O[C@H](COP(=O)(O)CP(=O)(O)O)[C@@H](O)[C@H]1O`, 4.38%. Take `COc1cc2nc(N3CCCN(C)CC3)nc(N(C)C3CCN(C)CC3)c2cc1OC`: the “activity change, negative = inhibition” value is -10.2%. Under `Nc1ncnc2c1ncn2[C@@H]1O[C@@H]2COP(O)(=S)O[C@H]2[C@H]1O` (stereo partly drawn) stands 2.01%. As for `CCN(CC)c1ncnc2c1ncn2[C@@H]1O[C@H](COP(=O)(O)OP(=O)(O)C(Br)(Br)P(=O)(O)O)[C@@H](O)[C@H]1O`, the “activity change, negative = inhibition” value is 6%. Under `Nc1ncnc2c1nc(Sc1ccc(Cl)cc1)n2[C@@H]1O[C@@H]2COP(O)(=S)O[C@H]2[C@H]1O` (stereo partly drawn) stands 11.2%.
